PubChem BioAssay AID624139 (Broad Institute, 2012)
The whole screen tested about 17,000 compounds, of which about 220 (1.3%) were called active.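 The calls were made as follows: active = spot fluorescence over background significantly raised, with a chance value under 7% in all four replicate spots of the compound; inactive = the rest.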 Many of the other results were omitted from the sample, so actives are more common in it than they were.

These molecules were tested against Nuclear factor NF-kappa-B p105 subunit (Homo sapiens) (UniProt P19838) (assay: small molecules binding NF-kappa-B p105/p50 – biochemical, small molecule microarray, anti-His fluorescence, primary screen (AID 624139);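 also: probe protein is his-tagged human p50 processed subunit at 1 µg/ml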).
Sequence of Nuclear factor NF-kappa-B p105 subunit (Homo sapiens) (P19838 1-433 limits assumed): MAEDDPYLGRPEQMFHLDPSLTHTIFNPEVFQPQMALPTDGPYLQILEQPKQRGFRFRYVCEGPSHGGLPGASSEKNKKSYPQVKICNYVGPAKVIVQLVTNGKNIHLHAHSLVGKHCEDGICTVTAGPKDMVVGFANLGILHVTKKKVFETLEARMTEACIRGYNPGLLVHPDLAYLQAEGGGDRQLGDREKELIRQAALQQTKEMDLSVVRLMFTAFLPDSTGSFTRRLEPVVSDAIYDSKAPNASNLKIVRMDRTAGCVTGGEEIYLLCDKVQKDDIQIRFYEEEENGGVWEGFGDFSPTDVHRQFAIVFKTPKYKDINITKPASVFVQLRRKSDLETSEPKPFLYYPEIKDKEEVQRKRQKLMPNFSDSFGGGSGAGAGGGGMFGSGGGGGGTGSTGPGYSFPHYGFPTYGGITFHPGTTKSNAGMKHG

Row | SMILES | outcome
1 | C[C@@H]1CCCCO[C@H](CN(C)C(=O)Nc2ccccc2)[C@H](C)CN([C@H](C)CO)C(=O)c2cc(NC(=O)Nc3ccccc3)ccc2O1 | inactive
2 | C[C@H](CO)N1C[C@H](C)[C@@H](CN(C)C)OCCCC[C@H](C)Oc2ccc(NC(=O)C3CCCCC3)cc2C1=O | inactive
3 | CNC[C@@H]1Oc2c(NC(=O)C3CCOCC3)cccc2C(=O)N([C@@H](C)CO)C[C@H]1C | inactive
4 | C[C@@H]1CN([C@@H](C)CO)C(=O)CCCn2nncc2CO[C@H]1CN(C)Cc1ccc(C(F)(F)F)cc1 | inactive
5 | COc1ccc(S(=O)(=O)N(C)C[C@@H]2Oc3ccc(NS(=O)(=O)c4ccc(Cl)cc4)cc3C(=O)N([C@H](C)CO)C[C@H]2C)cc1 | inactive
6 | Cc1cc(O)c2c(c1)C(=O)OC2c1c(O)cccc1O (stereo not drawn) | inactive
7 | COc1ccc(C)cc1NC(=O)NCCc1ccc(OC)c(OC)c1 | inactive
8 | O=C(C1=C[C@H](c2coc3ccccc3c2=O)C[C@H](OCc2ccc(CO)cc2)O1)N1CCOCC1 | inactive
9 | C[C@@H]1CN([C@@H](C)CO)C(=O)c2cccc(NC(=O)c3nc4ccccc4s3)c2O[C@H]1CN(C)S(=O)(=O)c1cccs1 | inactive
10 | Cc1ccc(C)c(NC(=O)CCC(=O)O)c1 | inactive
11 | C[C@H]1CN([C@@H](C)CO)C(=O)Cc2cc(NS(C)(=O)=O)ccc2O[C@@H]1CN(C)S(=O)(=O)c1cccs1 | inactive
12 | C[C@@H]1CCCCO[C@H](CN(C)S(=O)(=O)c2cccs2)[C@@H](C)CN([C@@H](C)CO)C(=O)c2cc(NC(=O)Nc3ccc4c(c3)OCO4)ccc2O1 | inactive
13 | C[C@@H]1CCCCO[C@@H](CN(C)C(=O)Nc2ccccc2)[C@@H](C)CN([C@@H](C)CO)C(=O)c2cc(N(C)C)ccc2O1 | inactive
14 | Cc1noc(C)c1S(=O)(=O)N(C)C[C@@H]1OCCCC[C@H](C)Oc2ccc(NC(=O)NC(C)C)cc2C(=O)N([C@H](C)CO)C[C@@H]1C | inactive
15 | COc1cc(C)c(C(=O)Oc2cc(C)c(C(=O)Oc3cc(C)c(C(=O)NC(C)C(=O)O)c(O)c3)c(O[C@@H]3O[C@H](CO)[C@@H](O)[C@H](O)[C@H]3OC(C)=O)c2)c(OC)c1 (stereo partly drawn) | inactive
16 | C[C@@H]1CN([C@@H](C)CO)C(=O)CCCn2cc(nn2)CO[C@H]1CN(C)S(=O)(=O)c1ccc(-n2cccn2)cc1 | inactive
17 | C[C@@H]1CCCCO[C@H](CN(C)C)[C@H](C)CN([C@@H](C)CO)C(=O)c2cc(NC(=O)Cc3ccccc3)ccc2O1 | inactive
18 | COC(=O)C(CC#Cc1ccc2c(c1)[C@]1(C(=O)N2)[C@H](c2ccc(O)cc2)N2[C@H](c3ccccc3)[C@H](c3ccccc3)OC(=O)[C@H]2[C@@H]1C(=O)NC[C@H](O)c1ccccc1)C(=O)OC | inactive
19 | C[C@@H]1CN([C@@H](C)CO)C(=O)Cc2cc(NC(=O)NC3CCCCC3)ccc2O[C@H]1CN(C)C(=O)Nc1ccc(C(F)(F)F)cc1 | inactive
20 | COC(=O)c1c(NC(=S)Nc2ccc(S(=O)(=O)NC34CC5CC(CC(C5)C3)C4)cc2)sc2c1CCC2 | inactive
21 | C[C@@H]1CN([C@H](C)CO)C(=O)Cc2cc(NC(=O)CCCN(C)C)ccc2O[C@@H]1CN(C)S(=O)(=O)c1cccs1 | inactive

Row | SMILES | outcome
22 | C[C@@H]1CCCCO[C@H](CN(C)C(=O)C2CCCCC2)[C@@H](C)CN([C@@H](C)CO)C(=O)c2cc(NC(=O)Nc3ccccc3)ccc2O1 | active
23 | C=C1CCCC(C)(C(=O)OC)C1CC/C(C)=C/CCC1=CC(=O)OC1 (stereo not drawn) | inactive
24 | C[C@H](CO)N1C[C@H](C)[C@H](CN(C)C(=O)NC2CCCC2)Oc2ncc(-c3ccc(F)cc3)cc2C1=O | inactive
25 | CC1OC(Oc2cc(O)c3c(=O)c(OC4OCC(O)C(O)C4O)c(-c4ccc(O)cc4)oc3c2)C(O)C(O)C1O (stereo not drawn) | inactive
26 | O=c1c2ccccc2[nH]c(=S)n1CCN1CCC(=C(c2ccc(F)cc2)c2ccc(F)cc2)CC1 | active
27 | COc1ccc(S(=O)(=O)Nc2cccc3c2O[C@@H](CN(C)S(=O)(=O)c2ccc(F)cc2)[C@H](C)CN([C@H](C)CO)C3=O)cc1 | inactive
28 | Cc1noc(C)c1NC(=O)Nc1ccc2c(c1)CC(=O)N([C@H](C)CO)C[C@H](C)[C@H](CN(C)C(=O)NC(C)C)O2 | inactive
29 | C[C@@H]1CN([C@H](C)CO)C(=O)Cc2cc(NC(=O)C3CC3)ccc2O[C@H]1CN(C)Cc1ccc2c(c1)OCO2 | inactive
30 | C[C@H](CO)N1C[C@H](C)[C@@H](CN(C)C(=O)C2CCCCC2)OCCCC[C@H](C)Oc2ccc(N(C)C)cc2C1=O | inactive
31 | COc1ccc(C)cc1S(=O)(=O)N(C)CC(=O)Nc1ccccc1SC | inactive
32 | C[C@@H]1CCCCO[C@@H](CN(C)C)[C@@H](C)CN([C@H](C)CO)C(=O)c2cc(N(C)C)ccc2O1 | inactive
33 | C[C@@H]1CCCCO[C@@H](CN(C)C(=O)CCC(F)(F)F)[C@@H](C)CN([C@H](C)CO)C(=O)c2cc(NC(=O)CCC(F)(F)F)ccc2O1 | inactive
34 | C[C@H](CO)N1C[C@H](C)[C@H](CN(C)S(=O)(=O)c2cn(C)cn2)OCCCC[C@H](C)Oc2ccc(N(C)C)cc2C1=O | inactive
35 | C[C@H](CO)N1C[C@H](C)[C@@H](CN(C)C(=O)Nc2ccccc2)Oc2ccc(NC(=O)C3CC3)cc2CC1=O | inactive
36 | CC1(C)CC[C@@]2(C(=O)O)C(C1)C1=CCC3[C@@]4(C)CC[C@H](O)C(C)(C)C4CC[C@@]3(C)[C@]1(C)C[C@H]2O (stereo partly drawn) | inactive
37 | Cc1noc(C)c1S(=O)(=O)Nc1ccc2c(c1)C(=O)N([C@@H](C)CO)C[C@H](C)[C@@H](CN(C)C)OCCCC[C@@H](C)O2 | inactive
38 | O=C1O[C@H](c2ccccc2)[C@H](c2ccccc2)N2[C@H]1[C@@H](C(=O)N1CCN(c3ncccn3)CC1)[C@]1(C(=O)Nc3ccccc31)[C@H]2c1ccc(OCCO)cc1 | inactive
39 | C[C@@H]1CN([C@@H](C)CO)C(=O)c2cc(NS(=O)(=O)c3ccccc3)ccc2O[C@@H](C)CCCCO[C@H]1CN(C)C(=O)C1CCCCC1 | inactive
40 | C[C@@H]1CN([C@@H](C)CO)C(=O)c2cc(NS(=O)(=O)c3cn(C)cn3)ccc2O[C@@H](C)CCCCO[C@H]1CN(C)S(=O)(=O)c1cn(C)cn1 | inactive
41 | COc1ccc(S(=O)(=O)N(C)C[C@H]2Oc3ccc(NC(=O)CCC(F)(F)F)cc3CC(=O)N([C@H](C)CO)C[C@@H]2C)cc1 | inactive
42 | CCOc1ccc(-c2cn(S(=O)(=O)c3cccc4nsnc34)nc2N)cc1 | inactive

Row | SMILES | outcome
43 | CC(C)NC(=O)Nc1ccc2c(c1)CC(=O)N([C@@H](C)CO)C[C@@H](C)[C@H](CN(C)Cc1ccc(C(F)(F)F)cc1)O2 | inactive
44 | COc1ccc(S(=O)(=O)N(C)C[C@@H]2Oc3ccc(NC(=O)Cc4ccccc4)cc3CC(=O)N([C@@H](C)CO)C[C@H]2C)cc1 | inactive
45 | C[C@@H]1CCCCO[C@@H](CN(C)C(=O)Cc2ccccc2)[C@H](C)CN([C@@H](C)CO)C(=O)c2cc(NC(=O)Nc3ccc(F)cc3)ccc2O1 | active
46 | Cc1nnc(SCc2ccc(C(=O)c3ccc(Cl)cc3)o2)n1-c1ccccc1 | inactive
47 | COc1ccc(C#Cc2ccc3c(c2)[C@]2(C(=O)N3)[C@H](C(=O)N3CCCCCCC3)[C@H]3C(=O)O[C@H](c4ccccc4)[C@H](c4ccccc4)N3[C@@H]2c2ccc(O)cc2)cc1 | inactive
48 | C[C@H](CO)N1C[C@H](C)[C@@H](CN(C)Cc2ccc3c(c2)OCO3)Oc2ccc(NC(=O)Nc3ccc(F)cc3)cc2C1=O | inactive
49 | C/C(=C/CC[C@@H](CO)[C@H]1CC[C@@]2(C)[C@@H]3CC[C@H]4C(C)(C)[C@@H](O[C@@H]5O[C@H](CO)[C@@H](O)[C@H](O)[C@H]5O)C[C@H](O)[C@@]45C[C@@]35CC[C@]12C)CO | inactive
50 | Cc1nc(SCC(=O)N2c3ccccc3Sc3ccccc32)nc2c1CCCC2 | inactive
51 | C[C@H](CO)N1C[C@H](C)[C@@H](CN(C)C)Oc2ccc(N(C)C)cc2C1=O | inactive
52 | CC(C)NC(=O)N(C)C[C@H]1OCCCC[C@H](C)Oc2ccc(NC(=O)CCCN(C)C)cc2C(=O)N([C@@H](C)CO)C[C@H]1C | inactive
53 | O=C(CNS(=O)(=O)c1cccc(C(F)(F)F)c1)Nc1ccccc1F | inactive
54 | C[C@@H]1CN([C@H](C)CO)C(=O)c2cc(N(C)C)ccc2O[C@@H](C)CCCCO[C@@H]1CN(C)C(=O)CCCN(C)C | inactive
55 | C[C@H](CO)N1C[C@H](C)[C@@H](CN(C)S(=O)(=O)c2cn(C)cn2)Oc2ccc(N(C)C)cc2CC1=O | inactive
56 | Cc1ccc(S(=O)(=O)N2CCCC2C(=O)NCCO)cc1 (stereo not drawn) | inactive
57 | C[C@@H]1CCCCO[C@@H](CN(C)C(=O)Nc2ccc(F)cc2)[C@H](C)CN([C@@H](C)CO)C(=O)c2cc(NS(=O)(=O)c3ccccc3)ccc2O1 | inactive
58 | CNC[C@H]1Oc2ccc(N(C)C)cc2CC(=O)N([C@@H](C)CO)C[C@@H]1C | inactive
59 | Cc1ccc(S(=O)(=O)Nc2ccc3c(c2)C(=O)N([C@@H](C)CO)C[C@H](C)[C@@H](CN(C)S(=O)(=O)c2ccc(C)cc2)O3)cc1 | inactive
60 | CC(C)NC(=O)Nc1ccc2c(c1)C(=O)N([C@@H](C)CO)C[C@H](C)[C@@H](CN(C)C)O2 | inactive
61 | C[C@H](CO)N1C[C@H](C)[C@@H](CN(C)Cc2ccncc2)Oc2ccc(NC(=O)Nc3ccccc3)cc2C1=O | inactive
62 | C[C@@H]1CCCCO[C@H](CN(C)Cc2ccncc2)[C@H](C)CN([C@H](C)CO)C(=O)c2cc(NC(=O)Nc3ccccc3)ccc2O1 | inactive
63 | Cc1noc(C)c1S(=O)(=O)Nc1ccc2c(c1)C(=O)N([C@H](C)CO)C[C@@H](C)[C@H](CN(C)C(=O)NC(C)C)OCCCC[C@@H](C)O2 | inactive

Row | SMILES | outcome
64 | C[C@@H]1CCCCO[C@H](CN(C)C(=O)Nc2ccccc2)[C@H](C)CN([C@@H](C)CO)C(=O)c2cc(N(C)C)ccc2O1 | inactive
65 | C[C@@H]1CN([C@@H](C)CO)C(=O)Cc2cc(NC(=O)CCC(F)(F)F)ccc2O[C@@H]1CN(C)C(=O)Nc1cccc2ccccc12 | inactive
66 | C=CC[C@]1(C(=O)NCC(O)CO)N=C(c2ccc(OCCCO)cc2)O[C@H]1c1ccccc1 (stereo partly drawn) | inactive
67 | C[C@@H]1CCCCO[C@@H](CN(C)C(=O)Nc2ccccc2)[C@@H](C)CN([C@H](C)CO)C(=O)c2cc(NC(=O)Nc3ccc(F)cc3)ccc2O1 | inactive
68 | C[C@@H]1CN([C@H](C)CO)C(=O)CCCn2cc(nn2)CO[C@H]1CN(C)C(=O)Nc1ccc(N2CCCCC2)cc1 | inactive
69 | CNC[C@@H]1Oc2c(NS(C)(=O)=O)cccc2C(=O)N([C@@H](C)CO)C[C@H]1C | inactive
70 | C[C@H](CO)N1C[C@H](C)[C@@H](CN(C)Cc2cccc3c2OCCCO3)OCc2cn(nn2)CCCC1=O | inactive
71 | O=c1[nH]c(CSCCO)nc2c1C1(CCCCC1)Cc1ccccc1-2 | inactive
72 | CC(C)NC(=O)N(C)C[C@H]1OCCCC[C@H](C)Oc2ccc(NC(=O)CCC(F)(F)F)cc2C(=O)N([C@H](C)CO)C[C@H]1C | inactive
73 | COc1ccc(NC(=O)N(C)C[C@@H]2OCCCC[C@@H](C)Oc3ccc(N(C)C)cc3C(=O)N([C@H](C)CO)C[C@@H]2C)cc1 | inactive
74 | C[C@@H]1CN([C@H](C)CO)C(=O)c2cc(NC(=O)C3CC3)ccc2O[C@@H]1CN(C)C | inactive
75 | O=C(Nc1cccc(OCC(=O)N2CCOCC2)c1)C1CCCCC1 | inactive
76 | C[C@H](CO)N1C[C@H](C)[C@@H](CN(C)C(=O)Nc2cccc3ccccc23)OCCCC[C@H](C)Oc2ccc(N(C)C)cc2C1=O | active
77 | CC(C)NC(=O)Nc1ccc2c(c1)C(=O)N([C@@H](C)CO)C[C@H](C)[C@@H](CN(C)Cc1ccc(C(=O)O)cc1)OCCCC[C@H](C)O2 | inactive
78 | Cc1ccc(S(=O)(=O)NCC(=O)N2CCN(c3ccccn3)CC2)cc1 | inactive
79 | C[C@@H]1CN([C@H](C)CO)C(=O)c2cccc(NS(C)(=O)=O)c2O[C@@H]1CN(C)S(=O)(=O)c1cccs1 | inactive
80 | Cc1ccc(NC(=O)c2ccc(NCc3cccnc3)c([N+](=O)[O-])c2)cc1 | inactive
81 | Cc1noc(C)c1NC(=O)Nc1ccc2c(c1)CC(=O)N([C@@H](C)CO)C[C@H](C)[C@@H](CN(C)C(=O)Nc1ccc3c(c1)OCO3)O2 | inactive
82 | C[C@@H]1CN([C@H](C)CO)C(=O)CCCn2cc(nn2)CO[C@@H]1CN(C)Cc1ccc2cccnc2c1 | inactive
83 | C[C@@H]1CN([C@H](C)CO)C(=O)c2cc(NC(=O)Nc3ccc4c(c3)OCO4)ccc2O[C@@H]1CN(C)C(=O)Nc1ccc(F)cc1 | inactive
